The campaign covered roughly 280,000 compounds. About 1,100 (0.39%) were called active. Another 7% or so got no clear call; they are omitted. The entries come from a sample that favours actives as a whole. Values without a mark were called inactive. Calls come from the whole dose curve; as a rule, active = well fitted inhibition curve with a large enough effect; inconclusive = small, poorly fitted or top-dose-only effect, or effect the other way; inactive = flat fitted curve, though single readings scatter.
The compounds below were run against Microtubule-associated protein tau (Homo sapiens) (UniProt P10636) (assay: qHTS for Inhibitors of Tau Fibril Formation, Fluorescence Polarization). Details: K18 P301L tau heparin fibrillization, Alexa594 FP, 6 h; series mostly up to 57.7 µM; activity, negative = inhibition: at the top concentration.
Microtubule-associated protein tau (Homo sapiens), sequence (P10636 561-689 P618L limits assumed): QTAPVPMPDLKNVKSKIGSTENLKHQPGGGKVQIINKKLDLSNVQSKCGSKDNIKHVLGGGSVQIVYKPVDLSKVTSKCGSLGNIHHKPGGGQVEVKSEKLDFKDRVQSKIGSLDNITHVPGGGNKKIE
Source text: NIH Molecular Libraries Probe Production Network [MLPCN]
NIH Chemical Genomics Center [NCGC]
Assay Provider: Carlo Ballatore, University of Pennsylvania
The microtubule-associated protein tau is an abundant protein in the axons of neurons that stabilizes microtubules. With its ability to modulate microtubule dynamics, tau contributes directly or indirectly, to key structural and regulatory cellular functions. Particularly important is the influence tau exerts on axonal transport, which allows signaling molecules, trophic factors and other essential cellular constituents to travel along the axons. Under pathological conditions, tau becomes sequestered into insoluble aggregates called neurofibrillary tangles. This phenomenon is believed to have pathological consequences by promoting axonal transport deficits that ultimately lead to synaptic dysfunction and neuronal loss. To identify inhibitors of tau aggregation, a heparin-induced tau fibril formation assay was used that employed a recombinantly expressed fragment of tau, K18 (Q242-E372), bearing a P301L mutation (Gustke et al. 1994; Hong et al. 1998).
Gustke, N., B. Trinczek, et al. (1994). "Domains of tau protein and interactions with microtubules." Biochemistry 33(32): 9511-22.
Hong, M., V. Zhukareva, et al. (1998).
Li, W. and V. M. Lee (2006). "Characterization of two VQIXXK motifs for tau fibrillization in vitro." Biochemistry 45(51): 15692-701.
von Bergen, M., S. Barghorn, et al. (2001). "Mutations of tau protein in frontotemporal dementia promote aggregation of paired helical filaments by enhancing local beta-structure." J Biol Chem 276(51): 48165-74.
NCGC Assay Protocol Summary:
For screening, 2 uL/well human K18 P301L (15 uM unlabeled and 0.24 uM Alexa 594-labeled tau final concentrations) in reagent buffer (100 mM sodium acetate pH 7) was dispensed into black solid 1536-well plates (Grenier) using a solenoid-based dispenser. Following transfer of 23 nL compound or DMSO vehicle by a pin tool, 2 uL/well heparin (20 uM final concentration) in reagent buffer was added and the plate centrifuged 15 s at 1000 RPM. Plates were incubated 6 hr at 37 C and then 1 uL/well ThT (30 uM final concentration) was added. After a 1 hr ambient incubation, the plates were read by an Envision (Perkin Elmer) to monitor Alexa 594 FP (555 nm excitation and 632 nm emission).
Keywords: NIH Roadmap, MLPCN, MLI, MLSMR, NCGC, qHTS, tau, tauopathies, Alzheimer's disease, fibril, neurodegeneration, aggregation
% is set by controls: 0 for no effect and ±100 for the full control effect; potency is the fitted concentration of half-maximal effect.
Note: nearly all actives have a fitted effect of over 55% in size.

Row | SMILES | Potency | activity, negative = inhibition [%]
1 | CC[N+](C)(CC)CCC[n+]1c(-c2ccccc2)c2cc(N)ccc2c2ccc(N)cc21 | 6.31 µM (active) | 
2 | c1ccc2sc(SNC3CCCCC3)nc2c1 |  | 2.44
3 | CN(C)[C@@H]1C(=O)C(C(N)=O)=C(O)[C@@]2(O)C(=O)C3=C(O)c4c(O)cccc4[C@@](C)(O)C3CC12 (stereo not given in full) |  | -1.29
4 | CO[C@@H]1C[C@@H](C[C@H]2CC[C@H](C)[C@@H]([C@@H](C)C(=O)O)O2)O[C@]2(O[C@](C)([C@H]3CC[C@@](C)(C4OC([C@H]5O[C@@](O)(CO)[C@H](C)C[C@@H]5C)C[C@@H]4C)O3)C[C@H]2C)[C@@H]1C (stereo not given in full) |  | -0.541
5 | CCCN(C/C=C/I)C1CCc2ccc(O)cc2C1 (stereo not given) |  | -3.39
